Common to all, as to details: modulator concentration 10 µM
Experiment [1] deals with RAW-Dual (murine macrophage reporter line). Put plainly: NF-kB reporter (SEAP) activity fold change vs agonist alone; higher = enhanced NF-kB activity. The method in brief:
(§1)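 In 384-well plates holding 50 000 RAW-Dual murine macrophage reporter cells per well, compound at 10 μM final was pre-incubated for 1 hour at 37 °C, after which a PRR agonist was added overnight. Supernatant SEAP read with QUANTI-Blue at 620 nm absorbance reported NF-κB, and Lucia luciferase read with QUANTI-Luc luminescence reported IRF. Fold change values come from dividing each reporter signal by the mean of agonist-only control wells on the same plate, averaged over replicate plates with propagated errors.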

For experiment [2] the test system is unchanged. Put plainly: IRF reporter (Lucia luciferase) activity fold change vs agonist alone; higher = enhanced IRF activity. The gist of the method: as §1
The test system is the same in experiment [3]. Briefly: viability score (confluency relative to resting cells, overnight) (fraction); higher = more viable, active = viable (0.7 or more). The gist of the method:
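Compound was added at a final 10 μM to RAW-Dual macrophages in 384-well plates and left overnight. Confluency was imaged with IncuCyte, and two masks were generated in IncuCyte software over all imaged wells. Each viability score is confluency relative to resting cells, and a compound met the cutoff only when both masks were above 70% of resting cells.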

[4] abbreviates: agonist: CpG ODN 1826 0.5 ug/mL.

± gives the standard deviation.

In the case of `O=C(Nc1ccc(F)cc1)c1ccco1`, the figures for the NF-kB reporter in experiment [1] (setting [4]), in experiment [1] (agonist: LPS 0.1 ug/mL) and in experiment [1] (agonist: MPLA […]) were 0.904 ± 0.074, 1.11 ± 0.12 and 1 ± 0.038, respectively. The figures for the IRF reporter in experiment [2] (agonist: 3'3'-cGAMP 10 ug/mL), in experiment [2] (agonist: LPS 0.1 ug/mL) and in experiment [2] (agonist: MPLA […]) were 0.879 ± 0.15, 1.03 ± 0.042 and 0.915 ± 0.11, respectively. The viability score in experiment [3] is 0.996 (active).

Turning to `N#CC1=C(NC(=S)NC(=O)c2ccccc2)c2ccccc2CC12CCCC2`, the NF-kB reporter in experiment [1] (setting [4]) was found to be 0.535 ± 0.03; in experiment [1] (agonist: LPS 0.1 ug/mL), 0.918 ± 0.07; in experiment [1] (agonist: MPLA […]), 0.717 ± 0.042. The IRF reporter came to 0.792 ± 0.033 in experiment [2] (agonist: 3'3'-cGAMP 10 ug/mL), 1.63 ± 0.1 in experiment [2] (agonist: LPS 0.1 ug/mL) and 1.26 ± 0.2 in experiment [2] (agonist: MPLA […]). Moreover, in experiment [3], the viability score was 0.982 (active).

For `CC(Cc1ccc(O)c(O)c1)(NN)C(=O)O` (stereo unspecified), the values for the NF-kB reporter in experiment [1] (setting [4]), in experiment [1] (agonist: LPS 0.1 ug/mL) and in experiment [1] (agonist: MPLA […]) were 0.957 ± 0.083, 0.979 ± 0.076 and 0.877 ± 0.083, respectively. The values for the IRF reporter in experiment [2] (agonist: 3'3'-cGAMP 10 ug/mL), in experiment [2] (agonist: LPS 0.1 ug/mL) and in experiment [2] (agonist: MPLA […]) were 0.952 ± 0.03, 1.24 ± 0.15 and 1.38 ± 0.18, respectively. In experiment [3], the viability score is 1 (active).

Take `COc1cc(=O)n(C)cc1C(=O)Nc1cccnc1`: the values for the NF-kB reporter in experiment [1] (setting [4]), in experiment [1] (agonist: LPS 0.1 ug/mL) and in experiment [1] (agonist: MPLA […]) were 1.06 ± 0.065, 0.817 ± 0.13 and 1.06 ± 0.065, respectively. In addition, the IRF reporter amounted to 0.943 ± 0.064 in experiment [2] (agonist: 3'3'-cGAMP 10 ug/mL), 0.899 ± 0.17 in experiment [2] (agonist: LPS 0.1 ug/mL) and 0.915 ± 0.25 in experiment [2] (agonist: MPLA […]). Moreover, the viability score in experiment [3] was 0.967 (active).

With `O=C1c2ccc(-c3ccc4c(c3)C(=O)N(CCO)C4=O)cc2C(=O)N1CCO`, the figures for the NF-kB reporter in experiment [1] (setting [4]), in experiment [1] (agonist: LPS 0.1 ug/mL) and in experiment [1] (agonist: MPLA […]) were 0.94 ± 0.078, 1.03 ± 0.063 and 0.912 ± 0.1, respectively. For the same compound, the results for the IRF reporter in experiment [2] (agonist: 3'3'-cGAMP 10 ug/mL), in experiment [2] (agonist: LPS 0.1 ug/mL) and in experiment [2] (agonist: MPLA […]) were 0.934 ± 0.048, 1.33 ± 0.09 and 1.24 ± 0.3, respectively. Also, the viability score in experiment [3] is 1 (active).

With `Cl.NC12CC3CC(CC(C3)C1)C2`, the NF-kB reporter in experiment [1] (setting [4]) came to 1.44 ± 0.2; in experiment [1] (agonist: LPS 0.1 ug/mL), 1.21 ± 0.38; in experiment [1] (agonist: MPLA […]) it was 1.04 ± 0.062. The IRF reporter worked out at 0.909 ± 0.033 in experiment [2] (agonist: 3'3'-cGAMP 10 ug/mL), 1.44 ± 0.24 in experiment [2] (agonist: LPS 0.1 ug/mL) and 1.12 ± 0.096 in experiment [2] (agonist: MPLA […]). In addition, in experiment [3], the viability score is 0.983 (active).

Turning to `O=C(Cc1ccc(F)cc1)NCC1CCCN1c1ccccc1` (stereo unspecified), the NF-kB reporter in experiment [1] (setting [4]) came out at 1.21 ± 0.11; in experiment [1] (agonist: LPS 0.1 ug/mL), 1.1 ± 0.083; in experiment [1] (agonist: MPLA […]) it was 1.09 ± 0.029. Also, the IRF reporter in experiment [2] (agonist: 3'3'-cGAMP 10 ug/mL) turned out to be 0.677 ± 0.043; in experiment [2] (agonist: LPS 0.1 ug/mL), 1.12 ± 0.077; in experiment [2] (agonist: MPLA […]), 0.893 ± 0.13. Besides, in experiment [3], the viability score is 0.992 (active).

With `Cc1cccc(C(=O)NC2CCC(F)(F)CC2)c1`, the NF-kB reporter in experiment [1] (setting [4]) came out at 1.07 ± 0.068; in experiment [1] (agonist: LPS 0.1 ug/mL), 0.934 ± 0.082; in experiment [1] (agonist: MPLA […]), 1.03 ± 0.058. Also, the IRF reporter in experiment [2] (agonist: 3'3'-cGAMP 10 ug/mL) stood at 0.823 ± 0.034; in experiment [2] (agonist: LPS 0.1 ug/mL), 1.1 ± 0.058; in experiment [2] (agonist: MPLA […]), 0.99 ± 0.2. In addition, the viability score in experiment [3] was 1 (active).

As for `Cc1cn(-c2cc(NC(=O)c3ccc(C)c(Nc4nccc(-c5cnccn5)n4)c3)cc(C(F)(F)F)c2)cn1`, the NF-kB reporter in experiment [1] (setting [4]) was 0.892 ± 0.22; in experiment [1] (agonist: LPS 0.1 ug/mL), 1.17 ± 0.059; in experiment [1] (agonist: MPLA […]), 0.982 ± 0.063. Besides, the IRF reporter is 0.867 ± 0.032 in experiment [2] (agonist: 3'3'-cGAMP 10 ug/mL), 0.943 ± 0.11 in experiment [2] (agonist: LPS 0.1 ug/mL) and 1.19 ± 0.33 in experiment [2] (agonist: MPLA […]). For the same compound, the viability score in experiment [3] was 0.988 (active).

For the compound `COc1cc2nc(N3CCN(C(=O)C4COc5ccccc5O4)CC3)nc(N)c2cc1OC.CS(=O)(=O)O` (stereo unspecified), the NF-kB reporter in experiment [1] (setting [4]) was found to be 0.103 ± 0.014; in experiment [1] (agonist: LPS 0.1 ug/mL), 1.29 ± 0.2; in experiment [1] (agonist: MPLA […]) it was 1.2 ± 0.082. Further, the IRF reporter turned out to be 0.273 ± 0.017 in experiment [2] (agonist: 3'3'-cGAMP 10 ug/mL), 1.44 ± 0.33 in experiment [2] (agonist: LPS 0.1 ug/mL) and 1.97 ± 0.15 in experiment [2] (agonist: MPLA […]). The viability score in experiment [3] is 0.914 (active).

For `CC(=O)NC(Cc1c[nH]c2ccccc12)C(=O)O` (stereo unspecified), the NF-kB reporter in experiment [1] (setting [4]) is 1.09 ± 0.27; in experiment [1] (agonist: LPS 0.1 ug/mL), 1.09 ± 0.083; in experiment [1] (agonist: MPLA […]) it was 0.978 ± 0.063. Moreover, the IRF reporter in experiment [2] (agonist: 3'3'-cGAMP 10 ug/mL) was 0.969 ± 0.042; in experiment [2] (agonist: LPS 0.1 ug/mL), 1.33 ± 0.14; in experiment [2] (agonist: MPLA […]), 1.3 ± 0.13. Also, the viability score in experiment [3] is 0.995 (active).

As to `NN=C1CCCc2c1[nH]c1ccc(Cl)cc21`, the NF-kB reporter was found to be 1.07 ± 0.11 in experiment [1] (setting [4]), 1.04 ± 0.081 in experiment [1] (agonist: LPS 0.1 ug/mL) and 1.05 ± 0.056 in experiment [1] (agonist: MPLA […]). In addition, the IRF reporter was found to be 0.505 ± 0.13 in experiment [2] (agonist: 3'3'-cGAMP 10 ug/mL), 0.95 ± 0.076 in experiment [2] (agonist: LPS 0.1 ug/mL) and 0.873 ± 0.12 in experiment [2] (agonist: MPLA […]). In addition, the viability score in experiment [3] was 0.99 (active).

With `CC(NC(=O)C1CCN(S(=O)(=O)N2CCCC2)CC1)c1ccc(F)cc1` (stereo unspecified), the NF-kB reporter worked out at 1.08 ± 0.054 in experiment [1] (setting [4]), 1.05 ± 0.082 in experiment [1] (agonist: LPS 0.1 ug/mL) and 0.928 ± 0.041 in experiment [1] (agonist: MPLA […]). Also, the IRF reporter came out at 0.953 ± 0.051 in experiment [2] (agonist: 3'3'-cGAMP 10 ug/mL), 1.25 ± 0.085 in experiment [2] (agonist: LPS 0.1 ug/mL) and 1.09 ± 0.15 in experiment [2] (agonist: MPLA […]). In addition, the viability score in experiment [3] is 0.992 (active).

These data come from the supplement of paper PMC10646978.
